Some test systems named below: EKVX NSCLC; SN12C renal; UO-31 renal; TK-10 renal; ACHN renal; CAKI-1 renal; A498 renal; CCRF-CEM leukemia; MOLT-4 leukemia; SR leukemia; RPMI-8226 leukemia; OVCAR-8 ovarian; OVCAR-5 ovarian; OVCAR-4 ovarian; SK-OV-3 ovarian; IGROV1 ovarian; OVCAR-3 ovarian; HS 578T breast; NCI/ADR-RES ovarian; SK-MEL-2 melanoma.
Holding throughout (assay): NCI-60 one-dose screen, 48 h (100 = growth as untreated, 0 = no growth, -100 = all killed)
Common to all, as to conditions: 10 µM unless noted

About 83,000 compounds went through this panel and 20% of them were active in at least one assay; those are over-represented in the sample as a whole.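 48-hour exposure, single concentration, 96-well plates; percent growth endpoint where 0 means no net growth. Active: below 10.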 Values without a mark were called inactive. Calls of active or inactive are those of the source.

Consider `CCNCCNc1cc(-c2ccc(C(F)(F)F)cc2)c(C#N)c2nc3cc(Cl)c(Cl)cc3n12`, for which the growth in the test with EKVX NSCLC is -94.2% (active); in the test with SN12C renal it was -70.9% (active); with UO-31 renal, -92.5% (active); in the test on TK-10 renal it was -94.7% (active); in the test on ACHN renal it was -100% (active); in the test on CAKI-1 renal it was -91.5% (active). Further, the growth with A498 renal is -40.5% (active); in the test on CCRF-CEM leukemia it was -48.4% (active); in the test on MOLT-4 leukemia, -56.8% (active); in the test on SR leukemia, -49.2% (active); in the test with RPMI-8226 leukemia, -41.6% (active); in the test on OVCAR-8 ovarian, -64.1% (active). Also, the growth with OVCAR-5 ovarian was -92.3% (active); in the test with OVCAR-4 ovarian, -81.9% (active); in the test with SK-OV-3 ovarian, 67.6%; in the test on IGROV1 ovarian, -77.8% (active); in the test with OVCAR-3 ovarian, -88.4% (active); in the test with HS 578T breast it was -53.2% (active). The growth in the test with NCI/ADR-RES ovarian was -79.2% (active).
On to `CCOC(=O)c1sc2ccc(NCc3nc[nH]c3C)cc2c1NC(=O)c1cc(OC)c(OC)c(OC)c1`, for which the growth in the test on SK-MEL-2 melanoma was 84.1%; in the test on SN12C renal, 87.5%; in the test on TK-10 renal, 150%; with ACHN renal, 65.1%; in the test on CAKI-1 renal it was 96%; in the test on A498 renal, 101%. The growth in the test on CCRF-CEM leukemia was 52.2%; with MOLT-4 leukemia, 88.2%; in the test with SR leukemia it was 10.4%; in the test with RPMI-8226 leukemia, 80.1%; in the test on OVCAR-5 ovarian it was 96.7%; with OVCAR-4 ovarian it was 74%. In addition, the growth with SK-OV-3 ovarian is 98.1%; in the test on IGROV1 ovarian it was 89.5%; in the test on OVCAR-3 ovarian it was 94%; in the test on HS 578T breast, 99.2%; with NCI/ADR-RES ovarian, 91.7%.
For `CO[C@H]1/C=C/O[C@@]2(C)Oc3c(C)c(O)c4c(c3C2=O)C(=O)C(/C=N/N(c2ccccc2)c2ccccc2)=C(NC(=O)/C(C)=C\C=C\[C@H](C)[C@H](O)[C@@H](C)[C@@H](O)[C@@H](C)[C@H](OC(C)=O)[C@@H]1C)C4=O`, the growth with SK-MEL-2 melanoma is -60.8% (active); with SN12C renal, -49.2% (active); in the test on UO-31 renal, -19.3% (active); in the test on TK-10 renal, -1.72% (active); in the test with ACHN renal, -33% (active); in the test on A498 renal, -5.29% (active). Moreover, the growth in the test with CCRF-CEM leukemia is 1.62% (active); in the test with MOLT-4 leukemia, 3.36% (active); in the test on RPMI-8226 leukemia it was -19.1% (active); in the test with OVCAR-8 ovarian, 7.09% (active); with OVCAR-5 ovarian, -43.7% (active); in the test with OVCAR-4 ovarian, 9.98% (active). In addition, the growth is 12.2% in the test with SK-OV-3 ovarian; -16.3% (active) with IGROV1 ovarian; -83% (active) with OVCAR-3 ovarian; -0.488% (active) with HS 578T breast; 6.55% (active) in the test with NCI/ADR-RES ovarian.
As to `Cc1csc(NC(=O)c2sc3nc(-c4cccs4)ccc3c2N)n1`, the growth is 87.2% in the test on SK-MEL-2 melanoma; 98% in the test with SN12C renal; 88% with UO-31 renal; 118% in the test on TK-10 renal; 110% in the test on ACHN renal; 77.3% in the test with A498 renal. Besides, the growth with CCRF-CEM leukemia was 70.3%; in the test on MOLT-4 leukemia, 57.6%; in the test with SR leukemia, 81.5%; in the test on RPMI-8226 leukemia, 81.1%; in the test with OVCAR-8 ovarian, 97%; in the test with OVCAR-5 ovarian, 116%. In addition, the growth with SK-OV-3 ovarian was 96.1%; with IGROV1 ovarian, 109%; in the test on OVCAR-3 ovarian it was 111%; in the test on HS 578T breast, 99.5%; in the test on NCI/ADR-RES ovarian, 94.1%.
As for `Clc1ccc2[nH]c3c(NCCCN4CCOCC4)ncnc3c2c1`, the growth in the test on SK-MEL-2 melanoma was 94.5%; with SN12C renal it was 82.5%; in the test on UO-31 renal it was 57.2%; with TK-10 renal, 78.3%; with ACHN renal, 45.1%; with CAKI-1 renal it was 75.9%. Also, the growth in the test with A498 renal was 58.4%; in the test on MOLT-4 leukemia, 53.5%; in the test on SR leukemia it was -24.2% (active); with RPMI-8226 leukemia, 52.6%; in the test on OVCAR-8 ovarian, 66.5%; in the test on OVCAR-5 ovarian, 90.8%. The growth is 77.5% in the test on OVCAR-4 ovarian; 81.5% in the test with SK-OV-3 ovarian; 63.1% with IGROV1 ovarian; 85.3% in the test with OVCAR-3 ovarian; 102% in the test with HS 578T breast; 65.9% with NCI/ADR-RES ovarian.
`Nc1ccn(C2OC(F)(CO)C(O)C2F)c(=O)n1` (stereo unspecified): the growth was 81.4% with EKVX NSCLC; 36.4% in the test with SN12C renal; 10.7% in the test on UO-31 renal; 75.8% with TK-10 renal; 2.4% (active) in the test with ACHN renal; 35.6% in the test with CAKI-1 renal. The growth was 50.2% with A498 renal; 25% with CCRF-CEM leukemia; 18.8% in the test on MOLT-4 leukemia; 90.4% in the test with SR leukemia; 106% with RPMI-8226 leukemia; 22.4% in the test on OVCAR-8 ovarian. For the same compound, the growth in the test on OVCAR-5 ovarian is 97.4%; with OVCAR-4 ovarian, 73.2%; with SK-OV-3 ovarian it was 33.4%; in the test on IGROV1 ovarian, 49.8%; with OVCAR-3 ovarian, 66.8%; in the test on HS 578T breast, 78.8%. In the test with NCI/ADR-RES ovarian, the growth is 18.4%.
Consider `Nc1c(C(=O)Nc2ccccc2)sc2nc3c(cc12)CCCCCC3`, for which the growth in the test with SK-MEL-2 melanoma is 9.7% (active); in the test with UO-31 renal, 16.6%; in the test with TK-10 renal, 36.3%; in the test with ACHN renal it was 26.5%; with A498 renal it was -0.375% (active); in the test on CCRF-CEM leukemia it was 6.81% (active). Besides, the growth in the test with MOLT-4 leukemia is 18.3%; with SR leukemia, 12.6%; with OVCAR-8 ovarian, 16.4%; with OVCAR-5 ovarian, 15.3%; with SK-OV-3 ovarian, -4.37% (active); in the test with IGROV1 ovarian, 15.3%. Moreover, the growth in the test with OVCAR-3 ovarian was -34.8% (active); in the test on HS 578T breast, 22.8%; in the test with NCI/ADR-RES ovarian, 1.41% (active).
For `CCC(=O)OC1=C(C)SC2=NC(c3ccc(Cl)c(Cl)c3)=CC(c3cc(OC)c(OC)c(OC)c3)N21` (stereo unspecified), the growth in the test on SK-MEL-2 melanoma is 107%; in the test on SN12C renal it was 95.3%; in the test with UO-31 renal, 82.1%; in the test with TK-10 renal it was 133%; in the test with ACHN renal it was 102%; in the test on CAKI-1 renal, 87.8%. Besides, the growth in the test with A498 renal was 116%; in the test on MOLT-4 leukemia, 99.3%; in the test on SR leukemia, 103%; in the test on RPMI-8226 leukemia it was 95.8%; with OVCAR-5 ovarian it was 102%; in the test with OVCAR-4 ovarian it was 98.1%. Besides, the growth was 105% with SK-OV-3 ovarian; 106% in the test with IGROV1 ovarian; 108% with OVCAR-3 ovarian; 101% in the test on HS 578T breast; 105% in the test with NCI/ADR-RES ovarian.
As to `COc1cc2oc(-c3cccc(C(=O)Nc4ccc(C)cc4)c3)cc(=O)c2c(OC)c1OC`, the growth in the test with SK-MEL-2 melanoma was 42.3%; in the test on SN12C renal, 31.6%; with UO-31 renal it was 44.3%; in the test on TK-10 renal, 53.3%; in the test on ACHN renal, 34.2%; with CAKI-1 renal, 2.16% (active). Also, the growth with CCRF-CEM leukemia was 34.7%; in the test with MOLT-4 leukemia, 54.7%; in the test with SR leukemia it was 12.7%; with RPMI-8226 leukemia, -7.08% (active); in the test with OVCAR-8 ovarian it was 33.3%; in the test with OVCAR-5 ovarian, 48.2%. Besides, the growth in the test on OVCAR-4 ovarian is 59.8%; with IGROV1 ovarian, 44.4%; in the test with OVCAR-3 ovarian, 42.3%; in the test with HS 578T breast, 64.3%; in the test with NCI/ADR-RES ovarian it was 37.5%.

These data come from PubChem BioAssay (NCI).
